Source: PubChem BioAssay (NCI)
Compounds without any hit were thinned out: in the full panel of roughly 79,000, 15% have a hit. Calls of active or inactive are those of the source. Rule as the data show it: active = growth inhibition above about 70%; inactive = the rest.

What was measured:
[1] = NCI Yeast Anticancer Drug Screen. Data for the rad50 strain (AID 155);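 also: 0% = growth of vehicle-only cultures of the same strain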; conditions: S. cerevisiae rad50 strain growth inhibition, hits give high values
Method in brief: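 Inhibition values express reduced yeast growth in compound-treated cultures relative to vehicle-treated controls.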

[2] = NCI Yeast Anticancer Drug Screen. Data for the mec2-1 strain (AID 157); conditions: S. cerevisiae mec2-1 strain, hits give high values
Method in brief: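 Vehicle-treated cultures served as reference for growth inhibition of compound-exposed mec2-1 yeast.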

[3] = NCI Yeast Anticancer Drug Screen. Data for the sgs1 mgt1 strain (AID 161);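 also: 0% = growth of cultures given vehicle only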; conditions: S. cerevisiae sgs1 mgt1 strain, hits give high values
Method in brief: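 Genetically altered yeast, compound exposure, growth inhibition relative to vehicle.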

[4] = NCI Yeast Anticancer Drug Screen. Data for the cln2 rad14 strain (AID 165);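 also: 0% = growth equal to vehicle treated cultures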; conditions: S. cerevisiae cln2 rad14 strain, hits give high values
Method in brief: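 Each compound was tested on cln2 rad14 yeast. Inhibition of growth was calculated against vehicle-exposed controls.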

[5] = NCI Yeast Anticancer Drug Screen. Data for the bub3 strain (AID 167); conditions: S. cerevisiae bub3 mutant strain, hits give high values
Method in brief: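 Steps: expose the mutant yeast strain to compound; grow alongside vehicle-treated cultures; measure growth; express inhibition against the vehicle cultures.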

[6] = NCI Yeast Anticancer Drug Screen. Data for the mlh1 rad18 strain (AID 175); conditions: S. cerevisiae mlh1 rad18 strain growth inhibition, hits give high values
Method in brief: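 Vehicle-treated cultures served as the reference for growth inhibition in a yeast strain carrying DNA damage repair alterations exposed to each compound.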

[7] = at 5.0 µM (retest, dose inferred, filed as 0.5)
[8] = at 50.0 µM (retest, dose inferred, filed as 5.0)

Measured: growth inhibition

c1ccc(NNc2ccc3ccccc3n2)cc1
inactive: [1]; [7] 3% | [1]; at 50.0 µM 38.6% | [2]; [7] -21% | [2]; [8] 2% | [2]; at 50.0 µM 44.6% | [3]; [7] -3% | [3]; [8] 18% | [4]; [7] -6% | [4]; [8] -1% | [4]; at 50.0 µM 39% | [5]; [7] 24% | [6]; [7] 0% | [6]; [8] 40% | [6]; at 50.0 µM 65.8%
active: [1]; [8] 96% | [3]; at 50.0 µM 77.2% | [5]; [8] 85% | [5]; at 50.0 µM 77.6%

CCCCCCCCCCCCN(CCO)CCO
inactive: [1]; [7] 68% | [2]; [7] 36% | [3]; [7] 63% | [4]; [7] 67% | [5]; [7] 57% | [5]; at 50.0 µM 60.6% | [6]; [7] 41%
active: [1]; [8] 95% | [1]; at 50.0 µM 74.9% | [2]; [8] 96% | [2]; at 50.0 µM 79.3% | [3]; [8] 96% | [3]; at 50.0 µM 89.5% | [4]; [8] 92% | [4]; at 50.0 µM 73.8% | [5]; [8] 98% | [6]; [8] 91% | [6]; at 50.0 µM 85.2%

COc1ccc(OC2OC(COC(c3ccccc3)(c3ccc(OC)cc3)c3ccc(OC)cc3)C(O)C(O)C2O)cc1 (configuration not stated)
active: [1]; [8] 98% | [1]; at 50.0 µM 97.5% | [2]; [8] 98% | [2]; at 50.0 µM 97% | [3]; at 50.0 µM 98.1% | [4]; [8] 98% | [4]; at 50.0 µM 97.6% | [5]; [8] 99% | [5]; at 50.0 µM 95.5% | [6]; [8] 98% | [6]; at 50.0 µM 96.7%
inactive: [1]; [7] 4% | [2]; [7] -10% | [3]; [7] 9% | [3]; [8] 69% | [4]; [7] 11% | [5]; [7] 4% | [6]; [7] -11%

COc1ccc(Cc2ccc3c(C)cc(Cl)nc3c2)cc1
active: [1]; [8] 74% | [1]; at 50.0 µM 77% | [2]; [8] 87% | [3]; [8] 96% | [3]; at 50.0 µM 87% | [5]; [8] 78% | [5]; at 50.0 µM 89% | [6]; [8] 93% | [6]; at 50.0 µM 86.3%
inactive: [1]; [7] 1% | [2]; [7] -8% | [2]; at 50.0 µM 67.8% | [3]; [7] -5% | [4]; [7] 1% | [4]; [8] 29% | [4]; at 50.0 µM 31.6% | [5]; [7] 10% | [6]; [7] 0%

Cc1cc(N(CCCOS(C)(=O)=O)CCCOS(C)(=O)=O)ccc1C=Nc1cc(Br)c(O)c(Br)c1
inactive: [1]; [7] -5% | [1]; [8] 33% | [1]; at 50.0 µM 41% | [2]; [7] 36% | [2]; [8] 7% | [2]; at 50.0 µM 21.3% | [3]; [7] -3% | [3]; [8] 27% | [4]; [7] -3% | [4]; [8] -5% | [4]; at 50.0 µM 4.8% | [5]; [7] 0% | [5]; [8] 41% | [5]; at 50.0 µM 34.8% | [6]; [7] -2% | [6]; [8] 41% | [6]; at 50.0 µM 68.4%
active: [3]; at 50.0 µM 86.1%

Nc1ccc(C(=O)Oc2cccccc2=O)cc1
active: [1]; at 50.0 µM 82% | [3]; at 50.0 µM 91.5% | [5]; at 50.0 µM 77.2% | [6]; [8] 78% | [6]; at 50.0 µM 95.4%
inactive: [1]; [7] 3% | [1]; [8] 36% | [2]; [7] 2% | [2]; [8] 32% | [2]; at 50.0 µM 42.9% | [3]; [7] 7% | [3]; [8] 52% | [4]; [7] 3% | [4]; [8] 20% | [4]; at 50.0 µM 16.1% | [5]; [7] -1% | [5]; [8] 32% | [6]; [7] 4%

CC1=CCCc2c1cc1ccc3cccc4ccc2c1c34
inactive: [1]; [7] 8% | [1]; [8] -6% | [1]; at 50.0 µM 49.5% | [2]; [7] -7% | [2]; [8] -8% | [3]; [7] -4% | [3]; [8] 16% | [4]; [7] -2% | [4]; [8] -8% | [4]; at 50.0 µM 28.1% | [5]; [7] -5% | [5]; [8] -10% | [6]; [7] -11% | [6]; [8] -6%
active: [2]; at 50.0 µM 79.7% | [3]; at 50.0 µM 94.2% | [5]; at 50.0 µM 91.2% | [6]; at 50.0 µM 89.8%

C[n+]1c(-c2ccc(/C=N/NC(=O)c3ccc(C(=O)N/N=C/c4ccc(-c5cn6ccccc6[n+]5C)cc4)nc3)cc2)cn2ccccc21
active: [1]; [8] 99% | [1]; at 50.0 µM 99.2% | [2]; [8] 99% | [2]; at 50.0 µM 98.8% | [3]; [8] 99% | [3]; at 50.0 µM 98.8% | [4]; [8] 99% | [4]; at 50.0 µM 99% | [5]; [8] 99% | [5]; at 50.0 µM 98.9% | [6]; [8] 99% | [6]; at 50.0 µM 99.1%
inactive: [1]; [7] 35% | [2]; [7] 14% | [3]; [7] 35% | [4]; [7] 34% | [5]; [7] 24% | [6]; [7] 50%

O=C(N/C(=C\c1nc2ccccc2s1)c1ccccc1O)c1ccccc1
inactive: [1]; [7] -10% | [1]; [8] 68% | [1]; at 50.0 µM 29.8% | [2]; [7] 7% | [2]; [8] 30% | [2]; at 50.0 µM 12.3% | [3]; [7] -16% | [3]; [8] 31% | [3]; at 50.0 µM 38.5% | [4]; [7] 2% | [4]; [8] 41% | [4]; at 50.0 µM 17.2% | [5]; [7] -5% | [5]; at 50.0 µM 32.4% | [6]; [7] 19% | [6]; [8] 37% | [6]; at 50.0 µM 32%
active: [5]; [8] 75%
